Measurements reported in PubChem BioAssay AID1566 (Sanford-Burnham Center for Chemical Genomics, 2009).
The whole screen tested about 290,000 compounds, of which about 1,800 (0.62%) were called active. The sample as a whole holds a higher share of actives than the screen did. Values without a mark were called inactive. No stated cut-off is given here; in the data, active means inhibition above about 50%; inactive means the rest.

Assay: NOD2 signaling inhibitors, cell-based, luminescence, uHTS, HEK293 (AID 1566)
Conditions: HEK293 NOD2/NF-kB luciferase reporter, at 4 µM, stronger effect = higher value

Row | Compound | inhibition
1 | COCCNC(=S)N1CCN(c2nc(-c3ccc(Cl)cc3)cs2)CC1 | 35.9%
2 | Cc1nc(SCC(=O)N2CCCc3ccccc32)c2oc3ccccc3c2n1 | -6.5%
3 | c1ccc(-c2ccc(-c3nc(-c4ccccn4)no3)cc2)cc1 | 67% (active)
4 | Cc1sc2ncnc(NCC(O)c3ccc([N+](=O)[O-])cc3)c2c1C (stereo unspecified) | 51.7% (active)
5 | CCOCCCn1cnc2c(c1=O)c1nc3ccccc3nc1n2-c1ccc(C)cc1 | 24.1%
6 | Cc1ccc(NS(=O)(=O)c2cccc(C(=O)NNC(=O)c3cccn3C)c2)c(C)c1 | -2.3%
7 | COc1ccc(OC)c(NC(=O)CCCC(=O)NC2CCCCC2)c1 | 10.6%
8 | CN(c1cc(=O)n2ccccc2n1)C1CCCCC1 | -19.5%
9 | Cc1ccc(NC(=O)c2cc(C)n(-c3ccccc3)c2C)cc1 | 52% (active)
10 | CCCn1ncc(CN2CCCC(C(=O)c3cccc(OC(C)C)c3)C2)c1C (stereo unspecified) | -35.2%
11 | CCOC(=O)C1=C2c3ccc4ccccc4c3CC(C)(C)N2C(=O)C1=O | 17.7%
12 | CCOC(=O)C1CCN(C(=O)CS(=O)(=O)Cc2nc(-c3ccccc3Cl)oc2C)CC1 | 17.3%
13 | CCCc1nc2ccccc2c(C(=O)OCC(=O)Nc2cccc(S(=O)(=O)N3CCOCC3)c2)c1CC | -4.4%
14 | Cc1cc(=O)[nH]c(SCC(=O)Nc2ccnc3ccccc23)n1 | 26.4%
15 | CC(C)(C)C(=O)Nc1ccc(-c2cnco2)cc1 | 2.7%
16 | COc1ccc(OC)c(S(=O)(=O)N/N=C\c2ccc3c(c2)OCO3)c1 | -26.9%
17 | CCN=C1NN=C(c2cc(C)n(CCc3ccccc3)c2C)CS1 | 0.1%
18 | CCCCc1c(C)nc2ccc(Br)cc2c1SCCC#N | 18%
19 | O=C(CCS(=O)(=O)c1ccccc1)NC12CC3CC(CC(C3)C1)C2 | -42.4%
20 | COc1ccc(OC)c(S(=O)(=O)Nc2ccc(OCC(=O)O)cc2)c1 | 3.3%
21 | COc1cc(NC(C)=O)ccc1-c1cc2ccccc2oc1=O | -3.4%

Row | Compound | inhibition
22 | Cc1nn(-c2ccccc2)c(=O)c2ccccc12 | -1.4%
23 | Cc1ccc(NC(=O)CSc2ncnc3ccccc23)cc1S(=O)(=O)N1CCCCCC1 | 40.3%
24 | Cc1cc(C(=O)COC(=O)c2ccccc2NCCO)c(C)n1CC1CCCO1 (stereo unspecified) | -4.6%
25 | CC(C)C(O)(c1ccccc1)C(CN1CCOCC1)c1ccccc1 (stereo unspecified) | 56.7% (active)
26 | COc1ccc(NC(=O)CSc2nc3nc(-c4cccs4)cc(C(F)(F)F)c3c(=O)[nH]2)c(OC)c1 | 22.2%
27 | CC(=O)Oc1cccc(NC(=O)c2ccc3c(c2)C(=O)N(CC(C)C)C3=O)c1 | -7.8%
28 | COc1ccc(S(=O)(=O)N2CCN(CC(O)COc3ccc(C#N)cc3)CC2)cc1OC (stereo unspecified) | 1.5%
29 | CC(C)(C)c1ccc(S(=O)(=O)N2CCC(c3nc4ccc(Cl)cc4[nH]3)CC2)cc1 | -18.9%
30 | C=CCc1ccccc1OCC(=O)O | -5.4%
31 | Clc1ccc(Nc2nc(N3CCOCC3)nc(N3CCOCC3)n2)cc1Cl | 8.7%
32 | Cc1cccc(C(=O)Nc2nnc(S(=O)(=O)N3CCC(C)CC3)s2)c1 | -3.6%
33 | CCOc1cc2c3c(c1)C(C)CC(C)(C)N3C(=O)C2=O (stereo unspecified) | 10%
34 | Cc1ccc(C(=O)NC(=S)Nc2ccc(N3CCOCC3)cc2)cc1C | 50.7% (active)
35 | CC(=O)Nc1ccc(NC(=O)CN(C)S(=O)(=O)c2ccc3ccccc3c2)cc1 | -3.2%
36 | O=C(CCS(=O)(=O)c1ccccc1)N1CCN(c2cccc(C(F)(F)F)c2)CC1 | 11.5%
37 | Cc1ccc(NC(=O)CCSc2nnc3ccccn23)cc1 | 18.1%
38 | CC(C)(C)c1ccc(C(=O)NC(=S)Nc2nc3c(s2)CCCC3)cc1 | 60.3% (active)
39 | COc1ccc(-n2c(=O)c(CCC(=O)N(C)Cc3ccccc3C)nc3ccccc32)cc1 | 0.2%
40 | CCN(CC)C(=O)c1ccc2c(=O)n(Cc3ccc4c(c3)OCO4)c(=S)[nH]c2c1 | 10.2%
41 | Cc1cccc(C)c1N=C1C(=O)Nc2ccccc21 | 57.9% (active)
42 | S=C(NCc1ccccc1)Nc1cccc2cnccc12 | 52.6% (active)

Row | Compound | inhibition
43 | COc1ccccc1N1CCN(C(=O)CSc2nnc3c4ccccc4n(CC(=O)O)c3n2)CC1 | 9.3%
44 | Cc1ccc(S(=O)(=O)CNC(=O)c2ccccc2)cc1 | 1.3%
45 | COc1ccc(S(=O)(=O)N(CC(=O)NCc2ccccn2)Cc2ccccc2)cc1 | -13.2%
46 | O=C1CCCN1CCCNS(=O)(=O)c1ccc(Br)cc1 | 6.2%
47 | N#CC1=C(SCC(=O)Nc2ccc(C(=O)O)cc2)NC(=O)CC1c1ccco1 (stereo unspecified) | -4.5%
48 | CC(=O)N1N=C(c2ccco2)CC1c1cccs1 (stereo unspecified) | -8.2%
49 | Cc1ccc(S(=O)(=O)N/N=C\c2ccc([N+](=O)[O-])o2)cc1 | 13.4%
50 | CCc1ccc(S(=O)(=O)NCc2cn3ccsc3n2)s1 | 13.4%
51 | COc1ccc(C(=O)N/N=C/c2c(CO)cnc(C)c2O)cc1 | -27.8%
52 | CCCC(=O)N1CCN(c2ccc([N+](=O)[O-])cc2Cl)CC1 | -6.8%
53 | COc1ccc(/C=C(\NC(=O)c2ccc(OC)cc2)C(=O)N2CCCCC2)cc1 | -9.7%
54 | O=C(/C=C\Nc1ccc2c(c1)OCO2)c1ccccn1 | 33.4%
55 | COc1ccc(Cn2c(=O)[nH]c3cc(C(=O)N4CCN(c5ccccn5)CC4)ccc3c2=O)cc1 | 3%
56 | O=C(Nc1ccc(N2CCCCC2)cc1)c1cccnc1Cl | -2.2%
57 | c1ccc2c(c1)nc(-c1ccncc1)n2CCNc1nc(CN2CCCCC2)cs1 | 18.5%
58 | CCOC(=O)Cc1nnc2c(Nc3ccc(C)cc3)nc3nonc3n12 | -2.9%
59 | COc1ccc(S(=O)(=O)Nc2cccc(S(=O)(=O)N3CCCCCC3)c2)cc1 | -4.9%
60 | CCc1noc(C)c1C(=O)OCC(=O)NC(=O)c1ccccc1 | 2.8%
61 | O=C1C=C(c2ccccc2)C[C@H](c2cccs2)[C@H]1n1cnc([N+](=O)[O-])c1 | 3.4%
